# Only a selection was taken, and the strongest signals are over-represented in it overall.
# Legend:
# Experiment in all cases: glycan array binding signal (z-score within array); higher = stronger binding
# Conditions in all cases: glycan notation: IUPAC condensed, linker removed
# Fuc(a1-2)Gal(b1-4)Glc = target: Fuc(a1-2)Gal(b1-4)Glc
# Procedure, shortened: (§1)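 Glycan array data came from 3228 arrays in the Consortium for Functional Glycomics database, and only arrays with an available protein sequence were kept. Glycan names were put into IUPAC-condensed notation, and columns mapping to the same glycan were averaged. The binding signal is a within-array Z-score, averaged across arrays of one protein sequence run at different concentrations or buffers and across linkers. A negative Z-score can be read as non-binding.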
# [1] = target: Fuc(a1-2)Gal(b1-4)[Fuc(a1-3)]GlcNAc
# Procedure, shortened: as §1
# Fuc(a1-2)[Gal(a1-3)]Gal = target: Fuc(a1-2)[Gal(a1-3)]Gal
# Procedure, shortened: as §1
# [2] = target: Fuc(a1-2)[GalNAc(a1-3)]Gal(b1-4)[Fuc(a1-3)]GlcNAc
# Procedure, shortened: as §1
# [3] = target: Fuc(a1-2)[GalNAc(a1-4)]Gal(b1-4)GlcNAc
# Procedure, shortened: as §1
# Fuc(a1-3)GlcNAc = target: Fuc(a1-3)GlcNAc
# Procedure, shortened: as §1
# Gal(a1-2)Gal = target: Gal(a1-2)Gal
# Procedure, shortened: as §1
# Gal(a1-3)Gal = target: Gal(a1-3)Gal
# Procedure, shortened: as §1
# Gal(a1-3)Gal(b1-4)Glc = target: Gal(a1-3)Gal(b1-4)Glc
# Procedure, shortened: as §1
# Gal(a1-6)Glc = target: Gal(a1-6)Glc
# Procedure, shortened: as §1
# [4] = target: Gal(b1-3)GalNAc(b1-4)[Neu5Ac(a2-3)]Gal(b1-4)Glc
# Procedure, shortened: as §1
# [5] = target: Gal(b1-3)[Neu5Ac(b2-6)]GalNAc
# Procedure, shortened: as §1
# [6] = target: Gal(b1-4)GalNAc(a1-3)[Fuc(a1-2)]Gal(b1-4)GlcNAc
# Procedure, shortened: as §1
# [7] = target: Gal(b1-4)GlcNAc(b1-3)Gal(b1-4)GlcNAc(b1-3)Gal(b1-4)GlcNAc
# Procedure, shortened: as §1
# [8] = target: Gal(b1-4)GlcNAc(b1-3)[Gal(b1-4)GlcNAc(b1-6)]Gal(b1-4)GlcNAc
# Procedure, shortened: as §1
# Gal3S(b1-3)GalNAc = target: Gal3S(b1-3)GalNAc
# Procedure, shortened: as §1
# Gal3S(b1-4)Glc = target: Gal3S(b1-4)Glc
# Procedure, shortened: as §1
# Gal3S(b1-4)GlcNAc6S = target: Gal3S(b1-4)GlcNAc6S
# Procedure, shortened: as §1
# GalNAc(b1-3)GalNAc = target: GalNAc(b1-3)GalNAc
# Procedure, shortened: as §1
# Glc(a1-4)Glc = target: Glc(a1-4)Glc
# Procedure, shortened: as §1
# GlcNAc(b1-3)Man = target: GlcNAc(b1-3)Man
# Procedure, shortened: as §1
# GlcNAc(b1-4)GlcNAc = target: GlcNAc(b1-4)GlcNAc
# Procedure, shortened: as §1
# Kdn(a2-3)Gal(b1-4)GlcNAc = target: Kdn(a2-3)Gal(b1-4)GlcNAc
# Procedure, shortened: as §1
# [9] = target: Man(a1-2)Man(a1-6)[Man(a1-3)]Man(a1-6)[Man(a1-2)Man(a1-2)Man(a1-3)]Man
# Procedure, shortened: as §1
# [10] = target: Man(a1-2)Man(a1-6)[Man(a1-3)]Man(a1-6)[Man(a1-2)Man(a1-2)Man(a1-3)]Man(b1-4)GlcNAc(b1-4)GlcNAc
# Procedure, shortened: as §1
# [11] = target: Neu5Ac(a2-3)Gal(b1-4)[Fuc(a1-3)]GlcNAc(b1-3)Gal(b1-4)[Fuc(a1-3)]GlcNAc(b1-3)Gal(b1-4)[Fuc(a1-3)]GlcNAc
# Procedure, shortened: as §1
# [12] = target: Neu5Ac(a2-6)Gal(b1-4)GlcNAc(b1-3)Gal(b1-4)[Fuc(a1-3)]GlcNAc(b1-3)Gal(b1-4)[Fuc(a1-3)]GlcNAc
# Procedure, shortened: as §1
# [13] = target: Neu5Ac(a2-8)Neu5Ac(a2-8)Neu5Ac(a2-3)[GalNAc(b1-4)]Gal(b1-4)Glc
# Procedure, shortened: as §1
# [14] = target: Neu5Ac9Ac(a2-6)Gal(b1-4)GlcNAc
# Procedure, shortened: as §1
binder,measurement,setting,value
"NKp30 (Homo sapiens), O14931 (protein) MAWMLLLILIMVHPGSCALWVSQPPEIRTLEGSSAFLPCSFNASQGRLAIGSVTWFRDEVVPGKEVRNGTPERFGRLAPLASSRFLHDHQAELHIRDVRGHDASIYVCRVEVLGLGVGTGNGTRLVVRKEHPQLGAGTHADPEAPEAEGAPSVFLFPPKPKDTLMISRTPEVTCVVVDVSHEDPEVKFNWYVDGVEVHNAKTPREEQYNSTYRVVSVLTVLHQDWLNGKEYKCKVSNKALPAPIEKTISKAKGQPREPQVYTLPPSRDELTKNQVSLTCLVKGFYPSDIAVEWESNGQPENNYKTTPPVLDSDGSFFLYSKLTVDKSRWQQGNVFSCSVMHEALHNHYTQKSLSLSPGK",glycan array binding signal (z-score),Fuc(a1-2)Gal(b1-4)Glc,-0.091
same,glycan array binding signal (z-score),[1],0.195
same,glycan array binding signal (z-score),Fuc(a1-2)[Gal(a1-3)]Gal,0.375
same,glycan array binding signal (z-score),[2],0.416
same,glycan array binding signal (z-score),[3],-0.379
same,glycan array binding signal (z-score),Fuc(a1-3)GlcNAc,13.9
same,glycan array binding signal (z-score),Gal(a1-2)Gal,1.41
same,glycan array binding signal (z-score),Gal(a1-3)Gal,1.89
same,glycan array binding signal (z-score),Gal(a1-3)Gal(b1-4)Glc,2.48
same,glycan array binding signal (z-score),Gal(a1-6)Glc,6.49
same,glycan array binding signal (z-score),[4],-0.671
same,glycan array binding signal (z-score),[5],-0.317
same,glycan array binding signal (z-score),[6],0.071
same,glycan array binding signal (z-score),[7],-0.44
same,glycan array binding signal (z-score),[8],0.041
same,glycan array binding signal (z-score),Gal3S(b1-3)GalNAc,-0.265
same,glycan array binding signal (z-score),Gal3S(b1-4)Glc,-0.02
same,glycan array binding signal (z-score),Gal3S(b1-4)GlcNAc6S,-0.253
same,glycan array binding signal (z-score),GalNAc(b1-3)GalNAc,1.68
same,glycan array binding signal (z-score),Glc(a1-4)Glc,0.053
same,glycan array binding signal (z-score),GlcNAc(b1-3)Man,-0.416
same,glycan array binding signal (z-score),GlcNAc(b1-4)GlcNAc,0.115
same,glycan array binding signal (z-score),Kdn(a2-3)Gal(b1-4)GlcNAc,-0.251
same,glycan array binding signal (z-score),[9],-0.314
same,glycan array binding signal (z-score),[10],-0.41
same,glycan array binding signal (z-score),[11],-0.204
same,glycan array binding signal (z-score),[12],-0.38
same,glycan array binding signal (z-score),[13],-0.221
same,glycan array binding signal (z-score),[14],0.048
